Measured values taken from the supplement of paper PMC10681739.

Biological target: T1, ETS1 (UniProt P14921)
T1 sequence: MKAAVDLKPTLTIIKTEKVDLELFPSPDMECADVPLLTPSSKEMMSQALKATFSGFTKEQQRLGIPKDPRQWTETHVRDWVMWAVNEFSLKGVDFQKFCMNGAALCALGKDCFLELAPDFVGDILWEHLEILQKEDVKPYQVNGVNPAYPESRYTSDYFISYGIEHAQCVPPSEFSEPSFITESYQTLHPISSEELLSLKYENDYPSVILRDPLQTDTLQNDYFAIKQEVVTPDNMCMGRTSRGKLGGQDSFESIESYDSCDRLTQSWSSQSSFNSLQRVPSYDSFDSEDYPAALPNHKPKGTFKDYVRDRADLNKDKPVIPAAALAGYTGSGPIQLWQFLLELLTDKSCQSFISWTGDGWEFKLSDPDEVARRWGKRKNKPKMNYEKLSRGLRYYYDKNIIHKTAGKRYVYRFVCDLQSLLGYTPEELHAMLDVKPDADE
Experiment: ETS1 binding intensity (PBM fluorescence), ETS1 alone (arbitrary fluorescence units); higher = stronger binding
Conditions: ETS1 concentration 1 nM; RUNX1 concentration 0 nM

Sequence | ETS1 binding intensity
TTGAATATGAAAGGAAGTGGTTAGGTGATGTGTTCT | 2370
GATGCTTGTTCAGGATGCGGTTTCTTGCAGCAAGTT | 674
ATGCCTGTAGGAGGATGTGGTTTCTACACAACTCTG | 981
GGCTTCCGCCTGCCGAGCGGCCCCGGACCGCAGGCC | 343
TGAGGGGCTCGCCGGGAAATGTGGTTTAGCGGCCCT | 564
ATCTTTTGATGAGGATGTGGTTTCCAGGCAGGTGCT | 836
CAGGAGCAGTGTAGAGGAAGTGGTTTCCATCACGGA | 2630
CGTTTCCTGTCTGGGACTGCGCCCACGCGGTCACGT | 725
CATGGGGAGGAGGAAGTGGTGGCGGCCGCAGGCCAG | 1040
TCTGGATTTCCTGTGGGGCTCTCCCACAAGCAGTAC | 518
GGGAGGTGTCCAGGAAGTGGTTGGAGAGTCTGGTCT | 2240
GTGAGAGGAAGTGGGCGCTGGTTTAATGTGGTCAGC | 1010
AAACCCCAAACAGGAAGTGGTAAAGCAACCTGCATC | 11200
GCCACATATTTCCTGTGACAACCCTGTGGTGTGGCT | 641
CTTAGCACTTCAGCCGGAAACCACAGCATACATTTC | 3980
ACAGATAGTGATATCCTGTGGTCAATTCCCTCCCCT | 949
ATTCCTAGAGAGGAAATGCGGGCTCAGGGTGTCGGC | 1550
CTCTCACTTCCCGTGTGAGAAAAACCACAGAAAAGC | 651
AAGGCAAACAGGAAATCATAACCACAAACCAGGAAC | 2960
TCACATTTTGCCGGATGTGGGTTGAGGGCATGCTGC | 6680
TCCGGAAGTCGGAGGAACACCCCAGCCGCCGCAGCC | 1840
